From PubChem
Hedgehog inh = blocks Sonic Hedgehog signaling | hit rate 2.1% among 22,000 | AID 2313 | Shh-LIGHT2 Gli-luciferase reporter, 30 h | inhibition, % (test concentration not listed);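 active means mean inhibition across valid replicates above about 65%, limit read from the data; inconclusive means mean under the limit, yet half or more replicates past it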;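 further: pathway switched on by Shh-conditioned medium diluted 1 in 25 in low serum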
NOMO-1 viab = STK33 inhibitor candidate reducing NOMO-1 cell viability. NOMO-1 AML viability, CellTiter-Glo luminescence, 72 h. inhibition, % (concentration not given with the values). hit rate 7.5% among 37,000; in the data active means inhibition above about 80%; inconclusive means no clear call, values can overlap the other calls
MITF inhib = blocks MITF activity; TRPM1 promoter luciferase, luminescence, 24 h; inhibition, % (no concentration beside the values); hit rate 0.28% among 37,000; AID 2240; in the data active means inhibition above about 85%; inconclusive means no clear call, values can overlap the other calls; inactive means below about 68%;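 further: human melanocyte line stably carrying TRPM1 promoter luciferase reporter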
Active calls of the source: *; ? = inconclusive; nt = no result given. Shown are actives, neighbours in structure and some others; about 7.8% of the full set was active somewhere.

SMILES | Hedgehog inh | NOMO-1 viab | MITF inhib
COc1ccc(CN(C)C[C@H]2Oc3ccc(NC(=O)Nc4ccc(C(F)(F)F)cc4)cc3CC(=O)N([C@@H](C)CO)C[C@H]2C)cc1 | nt | 124* | 19
Cc1sc2nc3c4ccccc4c(NCc4ccccn4)nn3c(=O)c2c1C | nt | ? | -22
C[C@H](CO)N1C[C@H](C)[C@H](CN(C)Cc2ccc(C(=O)Nc3ccccc3N)cc2)Oc2ccc(NS(=O)(=O)c3cccs3)cc2C1=O | nt | 109* | 24
N#Cc1ccccc1CSc1nc(N)cc(=O)[nH]1 | nt | 9 | 6
C[C@H]1CN([C@@H](C)CO)C(=O)c2cc(NC(=O)C3CCCCC3)ccc2O[C@@H]1CN(C)Cc1ccncc1 | nt | 25 | 3
COc1ccccc1C(=O)N1CCN(c2ccc([N+](=O)[O-])c(NCc3cccnc3)c2)CC1 | nt | 37 | 13
Cc1ccc(CCC(=O)Nc2cc(Cl)cc(Cl)c2)o1 | nt | 48 | 11
COc1ccc(S(=O)(=O)N(C)C[C@H]2Oc3ccc(NC(=O)Nc4ccc(F)cc4)cc3CC(=O)N([C@@H](C)CO)C[C@@H]2C)cc1 | -50 | -14 | -2
Cc1noc(C)c1S(=O)(=O)N(C)C[C@H]1OCCCC[C@@H](C)Oc2ccc(NC(=O)Nc3ccc(C(F)(F)F)cc3)cc2C(=O)N([C@H](C)CO)C[C@@H]1C | 31 | 104* | 23
CCOC(=O)c1ccc(NC(=O)C2CC(C)=C(C)CC2C(=O)O)cc1 (stereo unspecified) | nt | 22 | -28
COc1ccc(Sc2ccccc2COC(C)=O)c(C(=O)O)c1 | -2 | 4 | 2
NC(N)=NN=Cc1c(Cl)cccc1Cl | 65* | 61 | 0
Cc1nnc(SCC(=O)Nc2cccc(C(F)(F)F)c2)s1 | nt | 8 | -16
CCOC(=O)CSc1nnc2c(n1)[nH]c1ccccc12 | nt | 111* | 2
Nc1cc2ncnc(Nc3cccc(Br)c3)c2cc1N | -38 | 12 | -6
CNc1ccccc1C(=O)N1CCc2c([nH]c3ccccc23)C1=O | 21 | 95* | -13
O=C(/C=C/c1ccc(O)cc1)CC(=O)/C=C/c1ccc(O)cc1 | 11 | 108* | -1
CC1=C(CC/C(C)=C/C(=O)O)[C@@]2(C)CCCC(C)(C)C2CC1 (stereo partly specified) | -17 | 11 | 1
CC(=O)OC1CC2(C)C3CC=C4C(CC(O)C(O)C4(C)C)C3(C)CCC2(C)C1C(C)(O)C(=O)CCC(C)(C)O (stereo unspecified) | -6 | -13 | 13
C=C1C(=O)OC2CC1C(OC(C)=O)C/C(C)=C\CC/C(C)=C\CC[C@]2(C)O (stereo partly specified) | 87* | 111* | ?
Cc1sc2ncnc(SCC(=O)c3cc(Cl)sc3Cl)c2c1C | nt | 48 | -3
CSc1ccc(C(Nc2cc(C)ccn2)c2ccc3ccc(C)nc3c2O)cc1 (stereo unspecified) | nt | 40 | 35
COc1ccc(OC)c(NC(=O)C2=C(C)NC(=S)NC2c2ccc(OC)cc2OC)c1 (stereo unspecified) | nt | 38 | -16
Cc1c(C(=O)Nc2sc3c(c2C(=O)NCc2ccco2)CCCC3)oc2ccccc12 | nt | 106* | 3
COC1CC(=O)C23C(=O)NC(CC(C)C)C2C(C)C(C)=CC3/C=C(\C)CCC(O)C1O (stereo unspecified) | -12 | 89* | -4
SMILES | Hedgehog inh | NOMO-1 viab | MITF inhib
C=C1C(=O)O[C@H]2C1CCC(=C)[C@@H]1C[C@H](OC(=O)C=C(C)C)C(=C)[C@@H]12 (stereo partly specified) | 7 | 96* | 12
O=C(CSc1nnnn1-c1ccccc1)Nc1ccc(Br)cc1Cl | nt | 24 | -2
CC1(C)C=Cc2c(cc3occ(-c4ccc5c(c4)OCO5)c(=O)c3c2O)O1 | 56 | 47 | -20
C[C@H](CO)N1C[C@H](C)[C@@H](CN(C)Cc2ccc(C(=O)O)cc2)Oc2ccc(NC(=O)Nc3ccc(C(F)(F)F)cc3)cc2C1=O | nt | -1 | -12
O=C1c2cccc3cccc(c23)C(=O)N1OS(=O)(=O)c1cccc2cccnc12 | nt | 23 | -4
Cn1c(SCC(=O)Nc2ccccc2)nc2sc3c(c2c1=O)CCC3 | nt | 20 | 40
O=C(NCCNC(=O)c1ccccc1[N+](=O)[O-])c1ccc(F)cc1 | nt | 7 | -4
O=C1CCC(=O)N1CN(C(=O)C(F)(F)F)c1ccccc1 | nt | 0 | -12
COc1ccc(NC(=O)Nc2cccc3c2O[C@H](CN(C)Cc2ccc(Oc4ccccc4)cc2)[C@H](C)CN([C@H](C)CO)C3=O)cc1 | 24 | 44 | 3
C[C@H]1CN([C@@H](C)CO)C(=O)Cc2cc(NC(=O)CCC(F)(F)F)ccc2O[C@H]1CN(C)S(=O)(=O)c1ccc(Cl)cc1 | -49 | 109* | 14
C[C@@H]1CN([C@H](C)CO)C(=O)Cc2cc(NC(=O)C3CCCCC3)ccc2O[C@@H]1CN(C)Cc1ccc(C(=O)Nc2ccccc2N)cc1 | nt | ? | -4
CCOC(=O)c1nc2c(o1)NC(N)=C(C#N)C2c1ccc(Cl)cc1 (stereo unspecified) | 12 | 95* | -2
C[C@@H]1CCCCO[C@H](CN(C)Cc2ccc(C(F)(F)F)cc2)[C@@H](C)CN([C@H](C)CO)C(=O)c2cc(NC(=O)c3ccncc3)ccc2O1 | nt | 18 | -5
C[C@H](CO)N1C[C@H](C)[C@@H](CN(C)Cc2ccc(Cl)c(Cl)c2)Oc2ccc(NC(=O)Nc3ccc(C(F)(F)F)cc3)cc2C1=O | -15 | 65 | -3
